According to PubChem BioAssay:
Entries with a potency or affinity are not part of this list. Unmarked numbers belong to inactive results. Activity calls are given as the source filed them. No rule for the calls is given here.

assay: A2780 cell killing – plate reader, dry powder samples, cytotoxicity control, dose response (AID 743046); conditions: A2780 ovarian cancer cytotoxicity; series mostly up to 35 µM; activity change, negative = cytotoxicity: at the top concentration;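 also: 0% = neutral control wells and -100% = cytotoxic reference compound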

Row | SMILES | activity change, negative = cytotoxicity | outcome
1 | COc1ccc(S(=O)(=O)Nc2ccc3c(c2)CC(=O)N([C@@H](C)CO)C[C@@H](C)[C@H](CN(C)Cc2ccc(-c4ccccc4)cc2)O3)cc1 | 9.03% | –
2 | C[C@H](O)C#Cc1cnc2c(c1)C(=O)N([C@H](C)CO)C[C@H](C)[C@H](CN(C)Cc1ccc(-c3ccccc3)cc1)O2 | 5.73% | –
3 | O=C(c1ccc(F)cc1)N1C[C@@H]2N[C@H](C1)C2c1ccc(-c2ccc(F)cc2)cc1 (some centres not stated) | -11.6% | –
4 | C[C@H](O)C#Cc1ccc2c(c1)O[C@H](CN(C)Cc1ccc(-c3ccccc3)cc1)[C@@H](C)CN([C@H](C)CO)S2(=O)=O | -8.67% | –
5 | C[C@@H]1CN([C@H](C)CO)C(=O)Cc2cc(NS(=O)(=O)c3ccccc3)ccc2O[C@@H]1CN(C)S(=O)(=O)c1ccc(Cl)cc1 | -3.18% | –
6 | C[C@@H]1CCCCO[C@H](CN(C)C)[C@H](C)CN([C@H](C)CO)C(=O)c2cc(NC(=O)Nc3cccc4ccccc34)ccc2O1 | -2.77% | –
7 | C[C@@H]1CN([C@H](C)CO)C(=O)c2c(c3ccccc3n2C)-c2ccccc2CO[C@@H]1CN(C)C | 3.31% | –
8 | COc1ccccc1S(=O)(=O)N(C)C[C@@H]1Oc2cc(C#CCC3CCCC3)ccc2S(=O)(=O)N([C@@H](C)CO)C[C@@H]1C | 14.1% | –
9 | CCCN(C)C[C@H]1OCCCC[C@@H](C)Oc2ccc(NC(=O)c3ccccc3)cc2C(=O)N([C@H](C)CO)C[C@H]1C | 26.7% | –
10 | C[C@@H]1CN([C@@H](C)CO)C(=O)Cc2cc(NC(=O)Nc3ccc(F)cc3)ccc2O[C@H]1CN(C)CC1CCCCC1 | 27.4% | –
11 | O=C(Nc1cccc(F)c1)N[C@@H]1CC[C@@H](CCNS(=O)(=O)c2cccc(Cl)c2)O[C@@H]1CO | 18% | –
12 | C[C@@H]1CN([C@@H](C)CO)C(=O)Cc2cc(N(C)C)ccc2O[C@H]1CN(C)Cc1ccc(Oc2ccccc2)cc1 | 0.302% | –
13 | Cc1ccc(S(=O)(=O)Nc2ccc3c(c2)C(=O)N([C@@H](C)CO)C[C@@H](C)[C@@H](CN(C)Cc2ccc(C(F)(F)F)cc2)OCCCC[C@@H](C)O3)cc1 | -21.3% | –
14 | Cc1cccc(-c2ccc([C@H]3[C@H](CO)N4CCCCN(S(=O)(=O)c5ccccc5C)C[C@@H]34)cc2)c1 | 12.4% | –
15 | C[C@H]1CCCCO[C@@H](CN(C)C(=O)Nc2ccc(C(F)(F)F)cc2)[C@@H](C)CN([C@@H](C)CO)C(=O)c2cc(NS(=O)(=O)c3cn(C)cn3)ccc2O1 | 5.54% | –
16 | C[C@@H]1CN([C@H](C)CO)C(=O)c2cc(NC(=O)Nc3ccccc3)ccc2O[C@@H](C)CCCCO[C@H]1CN(C)Cc1ccc(Cl)c(Cl)c1 | -3.54% | –
17 | C[C@H]1CCCCO[C@@H](CN(C)C)[C@@H](C)CN([C@@H](C)CO)C(=O)c2cc(NC(=O)Nc3ccc(C(F)(F)F)cc3)ccc2O1 | -9.93% | –
18 | C[C@H](CO)N1C[C@H](C)[C@@H](CN(C)Cc2ccc(-c3ccccc3)cc2)Oc2ccc(NC(=O)Cc3ccccc3)cc2CC1=O | 5.8% | –
19 | C[C@H](CO)N1C[C@H](C)[C@H](CN(C)C(=O)NC2CCCCC2)Oc2cc(C#Cc3ccc(F)cc3)ccc2S1(=O)=O | 5.31% | –
20 | O=C(Nc1ccc(C(F)(F)F)cc1)N1C[C@@H]2N[C@H](C1)C2c1ccc(-c2ccccc2)cc1 (some centres not stated) | – | inactive
21 | C[C@@H]1CCCCO[C@H](CN(C)Cc2ccc(C(F)(F)F)cc2)[C@H](C)CN([C@@H](C)CO)C(=O)c2cc(NC(=O)Nc3ccc(F)cc3)ccc2O1 | 3.93% | –
22 | Cc1ccc(S(=O)(=O)Nc2ccc3c(c2)C(=O)N([C@@H](C)CO)C[C@@H](C)[C@@H](CN(C)Cc2ccc(C(F)(F)F)cc2)OCCCC[C@H](C)O3)cc1 | -13.3% | –
23 | C[C@H](CO)N1C[C@H](C)[C@H](CN(C)C(=O)NC2CCCCC2)OCCCC[C@H](C)Oc2ccc(NC(=O)Nc3ccc(C(F)(F)F)cc3)cc2C1=O | 10.2% | –
24 | C[C@@H]1CN([C@@H](C)CO)S(=O)(=O)c2ccc(C#Cc3ccc(F)cc3)cc2O[C@H]1CN(C)C(=O)NC1CCCCC1 | 27.4% | –
25 | C[C@@H]1CN([C@@H](C)CO)C(=O)Cc2cc(NC(=O)c3ccncc3)ccc2O[C@@H]1CN(C)Cc1ccc(-c2ccccc2)cc1 | -4.69% | –
26 | Cc1ccc(S(=O)(=O)Nc2ccc3c(c2)C(=O)N([C@@H](C)CO)C[C@@H](C)[C@@H](CN(C)Cc2ccc(Cl)c(Cl)c2)OCCCC[C@@H](C)O3)cc1 | -2.1% | –
27 | O=C(C[C@H]1CC[C@@H]2[C@H](COC[C@@H](O)CN2Cc2ccc(F)cc2)O1)NCc1ccccc1Cl | 22.7% | –
